Results published in PubChem BioAssay.
Calls of active or inactive are those of the source. Unless noted, no rule for the calls is given here.

Key:
[1] = tested on: XIP peptide (Xip251-270) binding; test: XIP fragment 251-270 binding compounds – biochemical, small-molecule microarray, fluorescence 635/667 nm, 0.1 µg/mL protein, primary screen (AID 1182); settings: fluorescent protein binding, 635 nm, higher = more signal, called active from +8 up or from −8 down
XIP peptide (Xip251-270) = test: compounds binding XIP fragment 251-270 – biochemical, small-molecule microarray, fluorescence 635/667 nm, 0.5 µg/mL protein, primary screen (AID 1183); settings: fluorescence 635 nm, higher = more signal
[2] = blood-stage malaria parasite viability loss – strain 3D7, DAPI fluorescence, 100 nL, primary screen (AID 1184);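 also: parasites grown inside human red blood cells in medium with human serum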; settings: P. falciparum 3D7 growth, 3 d, higher = more signal
[3] = target: Homeobox protein Hox-A13 (Mus musculus) (UniProt Q62424); test: disruptors of Hoxa13 oligonucleotide interaction – biochemical, fluorescence polarization, labeled oligonucleotide, primary screen (AID 1185); settings: Hoxa13:DNA binding, 15 min, higher = more signal, called active from +8 up or from −8 down
[4] = blockers of DNA damage checkpoint Chk1 activation – imaging, HeLa, hydroxyurea, phospho-Chk1 antibody, percent positive cells, primary screen (AID 1186); settings: hydroxyurea-induced phospho-Chk1 immunofluorescence imaging, higher = more signal
[5] = blockers of DNA damage checkpoint Chk1 activation – imaging, HeLa, hydroxyurea, phospho-Chk1 nuclear intensity, primary screen (AID 1187); settings: hydroxyurea-induced phospho-Chk1 immunofluorescence imaging, higher = more signal

Chain of Homeobox protein Hox-A13 (Mus musculus) (Q62424 whole entry, looked up): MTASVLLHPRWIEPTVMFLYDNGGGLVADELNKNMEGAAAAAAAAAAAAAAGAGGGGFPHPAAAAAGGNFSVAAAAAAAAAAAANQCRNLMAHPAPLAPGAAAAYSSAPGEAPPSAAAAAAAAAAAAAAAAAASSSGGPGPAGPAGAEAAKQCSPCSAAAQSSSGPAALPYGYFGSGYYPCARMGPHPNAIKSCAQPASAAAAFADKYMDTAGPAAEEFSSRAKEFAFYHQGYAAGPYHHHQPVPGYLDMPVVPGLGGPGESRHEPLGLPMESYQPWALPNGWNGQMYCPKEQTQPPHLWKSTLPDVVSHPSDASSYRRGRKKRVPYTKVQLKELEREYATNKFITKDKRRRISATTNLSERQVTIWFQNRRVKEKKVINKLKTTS

Compound	composite z-score [1]	composite z-score (XIP peptide (Xip251-270))	z-score [2]	z-score [3]	z-score [4]	z-score [5]
NC(=O)NCC#Cc1ccc2c(c1)[C@]1(C(=O)N2)[C@H](C(=O)N2CCN(c3ncccn3)CC2)[C@H]2C(=O)O[C@H](c3ccccc3)[C@H](c3ccccc3)N2[C@@H]1c1ccc(OCCO)cc1	-0.134 (inactive)	0.193	-0.232	-1.02 (inactive)	-0.216 (inactive)	-0.0071 (inactive)
COC(=O)C(CC#Cc1ccc2c(c1)[C@]1(C(=O)N2)[C@H](c2ccc(O)cc2)N2[C@H](c3ccccc3)[C@H](c3ccccc3)OC(=O)[C@H]2[C@@H]1C(=O)N1CCCCCCC1)C(=O)OC	0.225 (inactive)	0.59	-1.92	2.08 (inactive)	-0.0422 (inactive)	0.413 (inactive)
COc1ccc([Si](C)(C)[C@H]2[C@H](CC(=O)N3Cc4ccccc4C[C@H]3CO)O[C@@]3(C(=O)N(Cc4ccc(N5C(=O)c6cccc7cccc5c67)cc4)c4ccccc43)[C@@H]2C)cc1	1.23 (inactive)	0.738	-1.79	-2.7 (inactive)	-1.02 (inactive)	-0.113 (inactive)
COc1ccc([Si](C)(C)[C@H]2[C@H](CCO)O[C@@]3(C(=O)N(Cc4ccccc4)c4ccc(N5CCOC5=O)cc43)[C@@H]2C)cc1	0.16 (inactive)	0.52	-1.75	-3.27 (inactive)	-0.796 (inactive)	-0.721 (inactive)
C=CCN1C(=O)[C@@]2(O[C@@H](CCO)[C@H]([Si](C)(C)c3ccc(OC)cc3)[C@H]2C)c2cc(N3CCOC3=O)ccc21	0.341 (inactive)	0.68	-2.39	-5.97 (inactive)	-0.0674 (inactive)	0.0448 (inactive)
O=C1C2C=CC(C(O)c3ccc(I)cc3)N(Nc3ccccc3)C2C(=O)N1c1ccccc1 (stereo not given)	0.393 (inactive)	0.702	0.83	-2.67 (inactive)	-0.007 (inactive)	-1.05 (inactive)
Cc1ccc(C(C)CC(O)C2C=CC3C(=O)N(c4ccccc4)C(=O)C3N2Nc2ccc(C#N)cc2)o1 (stereo not given)	0.662 (inactive)	0.322	0.25	-3.75 (inactive)	0.124 (inactive)	0.222 (inactive)
COc1ccc([Si](C)(C)[C@@H]2[C@@H](CC(=O)N3Cc4ccccc4C[C@H]3CO)O[C@]3(C(=O)N(c4ccccc4)c4ccccc43)[C@H]2C)cc1	3.93 (inactive)	0.546	-2.38	-4.85 (inactive)	-0.0103 (inactive)	-0.192 (inactive)
CN1C=C(C(=O)OCCS(C)(=O)=O)C(C(=O)OCCS(C)(=O)=O)=CC(c2ccc(CO)cc2)=CC1c1cccs1 (stereo not given)	0.514 (inactive)	0.496	-2.58	-5.46 (inactive)	-0.163 (inactive)	-0.265 (inactive)
CCCC=C(CCC)[C@@H](NS(=O)(=O)c1cccc2cccnc12)c1ccc(-c2ccccc2)cc1	-0.356 (inactive)	0.604	-0.831	-0.807 (inactive)	0.483 (inactive)	0.309 (inactive)
CCCNC(=O)[C@@]1(C)c2ccccc2C(=O)N(Cc2ccccc2)[C@H]1c1ccc(CO)cc1	0.952 (inactive)	0.355	-0.804	-1.91 (inactive)	-0.558 (inactive)	-0.579 (inactive)
C=C(COC)C(=O)CC[C@H](OC(C)=O)c1ccc(OCCO)cc1	-0.388 (inactive)	0.58	-2.39	-4.76 (inactive)	-0.559 (inactive)	-0.357 (inactive)
C=CCNC(=O)[C@@H]1[C@H]2C(=O)O[C@H](c3ccccc3)[C@H](c3ccccc3)N2[C@H](c2ccc(O)cc2)[C@@]12C(=O)Nc1ccc(C#CCC(C(=O)OC)C(=O)OC)cc12	1.03 (inactive)	0.729	-1.84	-2.97 (inactive)	-0.267 (inactive)	-0.625 (inactive)
COCCOC(=O)N1C(=O)[C@@]2(c3cc(C#CC4=CCCCC4)ccc31)[C@H](c1ccc(O)cc1)N1[C@H](c3ccccc3)[C@H](c3ccccc3)OC(=O)[C@H]1[C@@H]2C(=O)NC[C@H](O)c1ccccc1	0.816 (inactive)	0.75	-1.69	1.07 (inactive)	-0.0889 (inactive)	0.129 (inactive)
Cc1c(NC(=O)/C(C#N)=C/c2ccccc2Cl)c(=O)n(-c2ccccc2)n1C	-0.0708 (inactive)	0.808	0.419	-1.68 (inactive)	-0.0018 (inactive)	0.281 (inactive)
CC(=O)n1cc(C(O)C2C=CC3C(=O)N(c4ccccc4)C(=O)C3N2Nc2ccc(C(C)C)cc2)c2ccccc21 (stereo not given)	0.18 (inactive)	0.755	-0.15	-2.7 (inactive)	0.417 (inactive)	0.2 (inactive)
COCCOC(=O)N1C(=O)[C@@]2(c3cc(C#CCCO)ccc31)[C@H](C(=O)N1CCCCCCC1)[C@H]1C(=O)O[C@H](c3ccccc3)[C@H](c3ccccc3)N1[C@@H]2c1ccccc1OCCO	0.867 (inactive)	0.6	-2.18	3.5 (inactive)	0.204 (inactive)	0.606 (inactive)
C=C(CCCC)C(=O)CC[C@@H](OC(=O)c1cccnc1)c1ccc(OCCO)cc1	0.408 (inactive)	0.713	-2.28	-3.82 (inactive)	1.27 (inactive)	1.21 (inactive)

Compound	composite z-score [1]	composite z-score (XIP peptide (Xip251-270))	z-score [2]	z-score [3]	z-score [4]	z-score [5]
CC(C)=CCCC(C)=CC(O)C1C=CC2C(=O)N(c3ccccc3)C(=O)C2N1Nc1ccccc1F (stereo not given)	0.0917 (inactive)	0.546	0.203	-3.38 (inactive)	0.0156 (inactive)	0.0908 (inactive)
CN1C(=O)C2C(C1=O)C1C=C(CCCO)C2C(C2CC2)N1Cc1cc2c(cc1Br)OCO2 (stereo not given)	1.34 (inactive)	0.891	-1.2	-7.89 (inactive)	0.498 (inactive)	0.27 (inactive)
CCOC(=O)C1=C[C@@H](c2ccccc2)N(S(=O)(=O)c2ccc(C)cc2)[C@H]1c1ccccc1	0.598 (inactive)	0.303	-0.346	0.0724 (inactive)	0.667 (inactive)	0.529 (inactive)
CCCNC(=O)[C@@]1(Sc2ccc(C)cc2)CC(=O)N(C2CCCCC2)[C@@H]1c1ccc(CO)cc1I	0.398 (inactive)	0.372	-0.688	-4.72 (inactive)	0.493 (inactive)	0.252 (inactive)
CCCCNC(=O)c1ccc(C#C[Si](C(C)C)(C(C)C)C(C)C)c(OC(C)=O)c1	-0.211 (inactive)	0.413	-2.74	-2.16 (inactive)	0.0917 (inactive)	0.331 (inactive)
CC1(C)C(=O)C(c2ccccc2)=C2CN3C(=O)N(CCc4ccccc4)C(=O)C3(Cc3ccc(C(F)(F)F)cc3)C=C21 (stereo not given)	0.251 (inactive)	0.279	-0.745	-1.55 (inactive)	0.175 (inactive)	0.0024 (inactive)
CC(=O)NCCCC[C@@H]1NC(=O)[C@@H]2C[C@H](C(=O)NCCCCCCN)[C@H](c3cccc(OCCO)c3)N2C1=O	1.15 (inactive)	0.635	1.42	-3.35 (inactive)	0.391 (inactive)	0.388 (inactive)
CCOC(=O)C1=CCN(S(=O)(=O)c2ccc(C)cc2)C1c1ccccc1 (stereo not given)	0.866 (inactive)	0.805	-0.584	-3.71 (inactive)	0.607 (inactive)	0.346 (inactive)
COc1cc(CO)cc(I)c1O[C@H]1C=C(C(=O)NCCO)C[C@@H](NCC2CCCCC2)[C@@H]1O	0.0593 (inactive)	0.465	-0.68	-3.57 (inactive)	-1.23 (inactive)	-0.873 (inactive)
CC(C)(C)OC(=O)CC[C@]1(C(=O)N2CCCCC2)COC(c2ccc(OCCCO)cc2)=N1	0.252 (inactive)	0.643	-1.4	-4.56 (inactive)	-0.334 (inactive)	0.131 (inactive)
COc1ccc(C(O)C2C=CC3C(=O)N(c4ccccc4)C(=O)C3N2Nc2ccccc2)cc1 (stereo not given)	0.348 (inactive)	0.572	0.913	-3.76 (inactive)	0.0679 (inactive)	-0.392 (inactive)
C=CCC(OC(C)=O)[C@@H]1[C@@H](N(Cc2cc3ccccc3o2)C(=O)c2ccc(-c3ccccc3)cc2)c2cc(OCCCO)ccc2N1C(=O)Cc1ccc(OC)cc1 (stereo not given in full)	0.112 (inactive)	0.0332	-0.846	-1.8 (inactive)	0.754 (inactive)	0.0035 (inactive)
COCCOC(=O)N1C(=O)[C@@]2(c3ccccc31)[C@H](c1ccc(OCCO)cc1)N1[C@H](c3ccccc3)[C@H](c3ccccc3)OC(=O)[C@H]1[C@@H]2C(=O)N1CCCCCCC1	8.16 (active)	1.04	-2.08	-15.8 (active)	-0.17 (inactive)	0.128 (inactive)
O=C(CS)NCCCCCNC(=O)[C@@H]1C[C@@H]2C(=O)N[C@@H](Cc3ccccc3)C(=O)N2[C@@H]1c1cccc(OCCO)c1	0.74 (inactive)	0.77	-0.0054	-2.89 (inactive)	0.341 (inactive)	0.581 (inactive)
Cc1ccc(N2C(=O)c3ccccc3[C@](C)(C(=O)NCc3ccccc3)[C@@H]2c2ccc(CO)cc2)nc1	-0.353 (inactive)	-0.33	-1.34	-0.408 (inactive)	-0.0668 (inactive)	0.0633 (inactive)
CCOC(=O)C[C@H]1[C@H](OC(=O)c2ccc(C(=O)c3ccccc3)cc2)[C@@H](NC(=O)CC(C)C)c2cc(OCCCO)ccc2N1C(=O)Cc1ccc(OC)cc1	0.595 (inactive)	0.396	-0.241	-3.06 (inactive)	0.291 (inactive)	-0.261 (inactive)
Cc1nc2cc(Br)ccc2c(=O)n1Cc1cccc(O)c1	0.651 (inactive)	0.529	-0.563	0.464 (inactive)	0.18 (inactive)	0.257 (inactive)
